From PubChem BioAssay AID1259341 (Broad Institute, 2017) come the findings set out here.

The structures appear in SMILES notation. A number with no mark means an inactive call. Calls of active or inactive are those of the source.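 The calls were made as follows: active = activity change under -35% in any replicate well, with more than 20 beads read in that well; inactive = the rest.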

The assay deals with Caspase recruitment domain-containing protein 9 (Homo sapiens) + E3 ubiquitin-protein ligase TRIM62 (Homo sapiens) (UniProt Q9H257+Q9BVG3). The assay is described as follows: disruptors of CARD9-TRIM62 binding, primary screen, cell lysate, HEK293FT lysates, Luminex bead ELISA (AID 1259341).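 Also: PE anti-Flag signal of Flag-CARD9 captured by myc-TRIM62 beads.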 The conditions noted are these: PE fluorescence, stronger effect = lower value, concentration not given here.
Caspase recruitment domain-containing protein 9 (Homo sapiens) + E3 ubiquitin-protein ligase TRIM62 (Homo sapiens), sequence (Q9BVG3 whole entry, looked up, the tested form may be a part): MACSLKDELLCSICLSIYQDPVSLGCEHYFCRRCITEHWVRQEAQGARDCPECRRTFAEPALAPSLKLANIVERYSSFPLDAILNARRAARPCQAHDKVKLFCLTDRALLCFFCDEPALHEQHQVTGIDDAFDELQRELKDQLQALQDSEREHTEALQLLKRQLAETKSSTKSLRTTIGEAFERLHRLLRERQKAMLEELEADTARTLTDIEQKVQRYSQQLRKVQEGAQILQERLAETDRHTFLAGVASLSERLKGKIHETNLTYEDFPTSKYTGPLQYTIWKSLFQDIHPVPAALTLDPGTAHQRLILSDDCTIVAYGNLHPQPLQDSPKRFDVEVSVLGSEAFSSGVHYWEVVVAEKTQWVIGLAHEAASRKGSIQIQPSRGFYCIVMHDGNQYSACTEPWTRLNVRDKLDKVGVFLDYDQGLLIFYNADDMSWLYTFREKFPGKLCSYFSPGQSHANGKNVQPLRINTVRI
Caspase recruitment domain-containing protein 9 (Homo sapiens) + E3 ubiquitin-protein ligase TRIM62 (Homo sapiens), sequence (Q9H257 whole entry, looked up, the tested form may be a part): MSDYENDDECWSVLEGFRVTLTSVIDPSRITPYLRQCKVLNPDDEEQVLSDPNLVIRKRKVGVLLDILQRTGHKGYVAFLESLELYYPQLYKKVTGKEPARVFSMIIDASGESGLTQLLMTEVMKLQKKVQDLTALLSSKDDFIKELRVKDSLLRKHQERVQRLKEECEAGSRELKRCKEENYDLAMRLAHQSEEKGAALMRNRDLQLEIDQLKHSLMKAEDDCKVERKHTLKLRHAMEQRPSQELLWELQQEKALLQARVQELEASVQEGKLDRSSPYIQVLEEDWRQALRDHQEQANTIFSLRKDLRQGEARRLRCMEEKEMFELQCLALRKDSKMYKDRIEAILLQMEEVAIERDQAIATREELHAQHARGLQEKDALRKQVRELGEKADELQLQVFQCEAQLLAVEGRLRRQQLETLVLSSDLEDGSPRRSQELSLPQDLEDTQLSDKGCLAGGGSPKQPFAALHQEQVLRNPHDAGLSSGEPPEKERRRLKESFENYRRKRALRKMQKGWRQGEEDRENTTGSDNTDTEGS
In the case of `NC(=O)C1(N2CCCCC2)CCN(c2ncc(NC(=O)c3ccc(F)cc3)cc2C(=O)O)CC1`, the activity change, negative = inhibition is -19.3%.

For the compound `O=C(COC(=O)c1ccc(F)cc1F)Nc1ncccn1`, the activity change, negative = inhibition was -18.2%.

For the compound `O=C(O)c1cc(-c2ccc(-c3ccc(F)cc3)o2)nc2ccccc12`, the activity change, negative = inhibition was -7.53%.

In the case of `C[C@H](CO)N1C[C@H](C)[C@@H](CN(C)C(=O)C2CCCCC2)OCCCC[C@H](C)Oc2ccc(NS(=O)(=O)c3cccs3)cc2C1=O`, the activity change, negative = inhibition was 6.34%.

On to `COc1ccc(Nc2nc(-c3nnc(-c4ccc(F)cc4)o3)nc3ccccc23)cc1Cl`, for which the activity change, negative = inhibition is -3.07%.

Consider `COc1ccc(-n2c(C)c3c(OC)cccc(=O)c3c2C)cc1`, for which the activity change, negative = inhibition is 3.94%.

On to `CCCc1cc(C(=O)N2CC[C@H]3CNC[C@H]32)n(C)n1`, for which the activity change, negative = inhibition is -0.754%.

In the case of `Cc1ccc(Nc2nc(C(=O)Nc3ccc(Cl)cc3)nc3ccccc23)cc1`, the activity change, negative = inhibition was -19.6%.

Regarding `O=[N+]([O-])c1c(NCCCO)cc(SCc2ccco2)c2nonc12`, the activity change, negative = inhibition was 15.3%.

As for `O=S(=O)(c1ccc(F)cc1)N1CN(Cc2ccco2)c2nc3ccccc3nc21`, the activity change, negative = inhibition is 26.6%.

As for `Nc1cc2c(cc1O)CCCC2`, the activity change, negative = inhibition is -4.6%.

Regarding `CS(=O)(=O)N1CCN(c2ccc([N+](=O)[O-])c(SCc3ccco3)c2)CC1`, the activity change, negative = inhibition was -5.97%.

As for `C[C@H](CO)N1C[C@H](C)[C@@H](CN(C)CC2CCCCC2)OCCCC[C@H](C)Oc2ccc(NS(=O)(=O)c3cn(C)cn3)cc2C1=O`, the activity change, negative = inhibition was 9.05%.

As for `COc1ccc(S(=O)(=O)N2CCOCC2)cc1NC(=O)c1cccc(-n2cccc2)c1`, the activity change, negative = inhibition is -8.72%.

Turning to `CCOc1cc2c(C#N)c(N3CCNCC3)nc(N)c2c(N)n1`, the activity change, negative = inhibition was -2.85%.

With `Cc1nc(C)c(C(=O)Nc2ncc([N+](=O)[O-])s2)o1`, the activity change, negative = inhibition was -6.18%.

On to `O=C(CCc1nc(-c2ccccc2)no1)NCC1CNCCOC1` (stereo unspecified), for which the activity change, negative = inhibition is 18.6%.

For the compound `CC1(C)Cc2ccccc2-c2nc(-c3ccccc3)oc(=O)c21`, the activity change, negative = inhibition is -0.338%.

With `O=C(Cc1cccs1)Nc1nnc(Cc2ccccc2)s1`, the activity change, negative = inhibition was 10.6%.

As to `O=C(NCCc1ccco1)c1ccc(OCc2cn3ccccc3n2)cc1`, the activity change, negative = inhibition was 0.111%.

For the compound `COc1ccc(NC(=O)CN(C)C(=O)c2cc(-c3ccco3)nc3ccccc23)cc1`, the activity change, negative = inhibition is -8.21%.

With `O=C(Cc1ccc(S(=O)(=O)N2CCOCC2)s1)Nc1nc2c(s1)CCCC2`, the activity change, negative = inhibition is -0.777%.

With `O=C(Cn1c(=O)cc(C(=O)N2CCc3ccccc3C2)c2ccccc21)NCc1ccc2c(c1)OCO2`, the activity change, negative = inhibition is -5.84%.

For the compound `CC(=O)Nc1ccc2nc3c(=O)n(C)c(=O)n(C)c3nc2c1`, the activity change, negative = inhibition was 3.76%.

For the compound `CCNc1ncc(C(=O)NCCc2nc3c(s2)CCCC3)cn1`, the activity change, negative = inhibition is -3.32%.

Turning to `O=C(Nc1ncccc1O)c1ccc(OCC2CCCO2)cc1` (stereo unspecified), the activity change, negative = inhibition is 2.58%.

Take `O=[N+]([O-])c1ccc2cc[nH]c2c1`: the activity change, negative = inhibition was 7.88%.

On to `CC(=O)Nc1ccc(Nc2nc(-c3nnc(-c4cccc(C)c4)o3)nc3ccccc23)cc1`, for which the activity change, negative = inhibition is -1.95%.

Regarding `O=C1NC(c2ccc(Br)cc2)Nc2sc3c(c21)CCC3` (stereo unspecified), the activity change, negative = inhibition is -3.86%.

As for `O=C1CC(c2ccco2)Cc2nc(N3CCc4ccccc4C3)ncc21` (stereo unspecified), the activity change, negative = inhibition is -4.59%.

On to `O=S(=O)(Nc1nc2ccc(S(=O)(=O)N3CCCCC3)cc2s1)c1ccccc1`, for which the activity change, negative = inhibition is -0.733%.

Regarding `N#Cc1sc2nc(-c3ccccc3)cc(-c3ccco3)c2c1N`, the activity change, negative = inhibition was 2.21%.

Turning to `COc1ccc(-c2ccc(CCC(=O)O)o2)cc1`, the activity change, negative = inhibition was -0.268%.

As to `NC(=O)C1(N2CCCCC2)CCN(c2ncc(NC(=O)c3cccc(Cl)c3)cc2C(=O)O)CC1`, the activity change, negative = inhibition is -53.8% (active).

In the case of `NC(=O)C1(N2CCCCC2)CCN(c2ncc(NC(=O)c3ccccc3F)cc2C(=O)O)CC1`, the activity change, negative = inhibition is -10.2%.

For `C[C@H](CO)N1C[C@H](C)[C@@H](CN(C)CC2CCCCC2)OCCCC[C@H](C)Oc2ccc(NS(C)(=O)=O)cc2C1=O`, the activity change, negative = inhibition is -25.8%.
